Inconclusive results are not listed. Calls of active or inactive are those of the source. Unless noted, calls come from the whole dose curve; as a rule, active = well fitted curve in the direction sought with a large enough effect; inconclusive = small, poorly fitted or top-dose-only effect, or another doubt; inactive = no such curve, though single readings can be large; an effect the other way counts as inactive or inconclusive.
Tests used:
[1] = target: Lysosomal acid glucosylceramidase (Homo sapiens) (UniProt P04062); test: Glucocerebrosidase-p2 (AID 348; in the data active = potency below about 10 µM; note: potency is the fitted concentration of half-maximal effect); conditions: purified GBA, blue fluorogenic substrate, 40 min
How it was run: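 Compounds titrated from 0.6 nM upwards against 0.2 nM enzyme in pH 5.9 citric acid/KH2PO4, taurocholate, tween-20; blue fluorogenic substrate 80 uM, 40 min room temperature, stopped and read Ex 365/Em 440 for AC50.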

[2] = AP1 Signaling Pathway (AID 357; active = well fitted curve in either direction with a large enough effect, not every such curve was filed as active;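 note: ME-180 reporter cells stimulated with EGF at its EC50 level; % is set by controls: 0 for no effect and ±100 for the full control effect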); conditions: ME-180 AP-1-bla reporter, EGF-induced, beta-lactamase ratio, 5 h; at 7.69 µM (top of the series) unless noted
How it was run: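 A ratiometric CCF4 readout (405 nm excitation; 460 and 530 nm emission) quantified AP-1-driven beta-lactamase in ME-180 cells after 5 h with compound and EC50 EGF; AC50 values were derived for activators and inhibitors.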

[3] = NFAT Signaling Pathway (AID 444; active = well fitted curve in either direction with a large enough effect, not every such curve was filed as active;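 note: carbachol stimulus at about its EC50 of 1 µM final; % is set by controls: 0 for no effect and ±100 for the full control effect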); conditions: Jurkat NFAT-bla M1, carbachol, beta-lactamase ratio, 5 h; at 7.69 µM (top of the series) unless noted
How it was run: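 Jurkat cells carrying an NFAT-driven β-lactamase reporter and co-transfected muscarinic M1 receptor were treated with compound plus carbachol (1 uM final, an EC50 level) for 5 h at 37 °C. CCF4 loading followed for 1 h at RT; 460/530 nm ratio gave %activity.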

[4] = Stat Signaling Pathway (AID 446; active = well fitted curve in either direction with a large enough effect, not every such curve was filed as active;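 note: ME-180 cervical cancer cells given 40 pM IL-6 alongside compound; SIE-controlled beta-lactamase reporter measured as 460/530 nm FRET emission ratio; % is set by controls: 0 for no effect and ±100 for the full control effect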); conditions: ME-180 (cervical carcinoma) SIE beta-lactamase reporter, IL-6 stimulated, 5 h; at 7.69 µM (top of the series) unless noted
How it was run: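 IL-6/STAT signaling read in ME-180 cells via an SIE beta-lactamase reporter. Stimulus was 40 pM IL-6 (its AC50) for 5 hrs, so both activation and inhibition register.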

[5] = target: Glucocorticoid receptor (Homo sapiens) (UniProt P04150); test: GR-GFP Redistribution (AID 450;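 active = compounds whose dose series gives a full or clear partial fitted curve of increased nuclear translocation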; note: potency is the fitted concentration of half-maximal effect); conditions: U2OS GR-GFP nuclear translocation, laser cytometry, 2 h
[6] = target: Glucocorticoid receptor (Homo sapiens) (UniProt P04150); test: GR-EFC Redistribution (AID 451; calls by dose curve; note: potency is the fitted concentration of half-maximal effect); conditions: CHO-K1 GR-EFC translocation, beta-gal luminescence, 2 h
How it was run: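 CHO-K1 cells stably expressing nuclear-localized β-gal enzyme acceptor and GR fused C-terminally to the enzyme donor fragment; ligand-driven nuclear translocation restores β-gal by complementation. Compounds titrated up to 46 uM final, 2 h at 37 °C; luminescence read.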

[7] = target: Mitogen-activated protein kinase 10 (Mus musculus) (UniProt Q61831); test: JNK3 AlphaScreen Assay (AID 530; active = well fitted curve in either direction with a large enough effect, not every such curve was filed as active;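 note: kinase came from lysate of stimulated human HepG2 cells; signal reports phosphorylation of biotinylated GST-cJun 1-79 at Ser73 with 10 µM ATP; % is set by controls: 0 for no effect and ±100 for the full control effect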); conditions: JNK3 lysate, c-Jun phosphorylation; series mostly up to 57.1 µM
How it was run: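 JNK3 came from HepG2 lysates pre-activated with IL-1beta and TNF-alpha and phosphorylated biotinylated GST-cJun (1-79) at 10 uM ATP, pH 7.6, room temperature. Compounds were titrated. AlphaScreen signal used anti-phospho-cJun (Ser73) antibody.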

[8] = target: 3',5'-cyclic-AMP phosphodiesterase 4B (Homo sapiens) (UniProt Q07343); test: qHTS Assay for Inhibitors of PDE-IV (AID 607; active = well fitted activation curve with a large enough effect in the main read-out, with a control signal flat, not every such curve was filed as active; note: % of control where 0% means no effect); conditions: HEK293 ACTOne CNG channel cells, membrane potential fluorescence; series mostly up to 22.9 µM
How it was run: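 Live HEK293 cells with a modified cyclic nucleotide-gated (CNG) channel report intracellular cAMP via membrane-potential dye fluorescence (ex 535/em 590 nm). Endogenous PDE-IV was targeted. Compounds were tested at up to 22.9 uM final; RO 20-1724 100 uM served as control.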

[9] = qHTS Assay for Lipid Storage Modulators (AID 1519; calls by dose curve); conditions: Drosophila S3 cells, BODIPY lipid droplet/cell ratio, laser cytometry, cells loaded with oleic acid; for activity change, negative = inhibition: at 57.5 µM (top of the series)
How it was run: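 Cells seeded at 5,000 per well were treated with compounds over a concentration series and loaded with oleic acid (400 uM, as added). Lipid droplet fluorescence (488 nm excitation, 500-530 nm channel) was read by laser-scanning cytometry and normalized to 20 uM Triacsin C.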

[10] = target: Dual specificity protein kinase CLK4 (Homo sapiens) (UniProt Q9HAZ1); test: qHTS Assay for Inhibitors of CDC-like Kinase 4 (ADP-Glo Assay) (AID 1771); conditions: recombinant CLK4, ADP-Glo luminescence; series mostly up to 80 µM; note: % is set by controls: 0 for no effect and ±100 for the full control effect; nearly all actives have a fitted effect of over 70% in size
How it was run: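 Clk4 (25 nM) was incubated 1 hr at room temperature with 100 uM RS repeat peptide and 1 uM ATP in buffer with 2 mM MgCl2, 0.5 mM EGTA, 2.5 mM DTT. ADP formed was quantified by ADP-Glo luminescence.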

[11] = target: Dual specificity protein kinase CLK4 (Homo sapiens) (UniProt Q9HAZ1); test: qHTS Assay for Inhibitors of CDC-like Kinase 4 (ADP-FP Assay) (AID 1795); conditions: Transcreener ADP fluorescence polarization; series mostly up to 50 µM;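 note: recombinant human CLK4 phosphorylating RS repeat peptide at 1 µM ATP; % is set by controls: 0 for no effect and ±100 for the full control effect; nearly all actives have a fitted effect of over 60% in size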
How it was run: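 Inhibition of ADP formation by 6.25 nM Clk4 is measured using 1 uM ATP and 100 uM RS repeat peptide over one hour. Produced ADP displaces a fluorescent tracer from antibody, lowering polarization.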

[12] = target: Ubiquitin carboxyl-terminal hydrolase 1 (Homo sapiens) (UniProt O94782); test: Inhibitors of USP1/UAF1: Pilot qHTS (AID 504865); conditions: purified USP1/UAF1, Ub-rhodamine cleavage fluorescence; series mostly up to 54.9 µM; note: nearly all actives have a fitted effect of over 35% in size; note: potency is the fitted concentration of half-maximal effect
How it was run: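 Kinetic fluorescence assay: 1nM USP1/UAF1, 15 min compound preincubation, then 150nM Ub-Rho; 480/540 nm.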

[13] = Primary qHTS for small molecule stabilizers of the endoplasmic reticulum resident proteome: Secreted ER Calcium Modulated Protein (SERCaMP) assay (AID 1508630); conditions: SH-SY5Y GLuc-SERCaMP (Gaussia luciferase released on ER calcium loss) secretion, thapsigargin, luminescence; series mostly up to 38.4 µM; note: % is set by controls: 0 for no effect and ±100 for the full control effect
How it was run: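 GLuc-SERCaMP-expressing SH-SY5Y cells, pretreated 16 h with compound, are challenged with thapsigargin to empty ER calcium stores; after 4 h, coelenterazine is added directly to the medium and luminescence is imaged.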

[14] = target: Cytochrome P450 1A2 (Homo sapiens) (UniProt P05177); test: p450-cyp1a2 (AID 410; calls by dose curve; note: potency is the fitted concentration of half-maximal effect); conditions: recombinant CYP1A2, luciferin-ME demethylation, luminescence; series mostly up to 57 µM
How it was run: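 Human CYP1A2 (20nM) demethylated Luciferin-ME at its Km (100uM) in 100mM KPO4. After 10 min compound preincubation, NADPH regeneration ran the reaction 60 min at room temperature. Luciferin was read by luminescence, normalized to 57 uM furafylline.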

[15] = target: Cytochrome P450 3A4 (Homo sapiens) (UniProt P08684); test: qHTS Assay for Activators of Cytochrome P450 3A4 (AID 885); conditions: recombinant CYP3A4, Luciferin-PPXE luminescence, 60 min; series mostly up to 57.1 µM; note: nearly all actives have a fitted effect of over 65% in size
How it was run: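 Quantitative HTS format: compounds preincubated with 20nM human CYP3A4 and Luciferin-PPXE substrate at KM, reaction started by NADPH regeneration, stopped after 60 min, luciferase luminescence read 20 min later.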

[16] = target: Dual specificity protein kinase CLK4 (Homo sapiens) (UniProt Q9HAZ1); test: qHTS Assay for Inhibitors of CDC-like Kinase 4 (Kinase-Glo Assay) (AID 1770); conditions: recombinant Clk4, Kinase-Glo ATP depletion luminescence; series mostly up to 66.7 µM; note: potency is the fitted concentration of half-maximal effect; nearly all actives have a fitted effect of over 65% in size
How it was run: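 Inhibition was judged from remaining ATP, measured by Ultra-Glo luciferase bioluminescence after Clk4 (25 nM) had acted on RS peptide at 1 uM ATP for 4.5 hours, room temperature.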

[17] = target: Cytochrome P450 3A4 (Homo sapiens) (UniProt P08684); test: qHTS Assay for Inhibitors and Substrates of Cytochrome P450 3A4 (AID 884); conditions: recombinant CYP3A4, Luciferin-PPXE luminescence; series mostly up to 57.1 µM; note: potency is the fitted concentration of half-maximal effect; nearly all actives have a fitted effect of over 50% in size
How it was run: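 20 nM human CYP3A4 with 25 uM Luciferin-PPXE (at KM) in 200 mM KPO4, preincubated 10 min with compound; NADPH regeneration started a 60 min RT reaction. Luciferin detected by luminescence, normalized to 57 uM ketoconazole as full inhibition.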

[18] = target: Cytochrome P450 2C19 (Homo sapiens) (UniProt P33261); test: qHTS Assay for Inhibitors and Substrates of Cytochrome P450 2C19 (AID 899); conditions: recombinant CYP2C19, luciferin-H EGE luminescence; series mostly up to 57.1 µM; note: potency is the fitted concentration of half-maximal effect; nearly all actives have a fitted effect of over 60% in size
How it was run: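 Human CYP2C19 (5nM) with Luciferin-H EGE at 10uM (its KM) in 50mM KPO4 was preincubated with compound for 10 min at 37C. NADPH regeneration started a 60 min 37C reaction. Luciferin was read by luminescence, normalized to 57uM ketoconazole.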

[19] = measured here: cell count channel max response
[20] = measured here: lipid channel max response

Sequence of Dual specificity protein kinase CLK4 (Homo sapiens) (Q9HAZ1 whole entry, looked up): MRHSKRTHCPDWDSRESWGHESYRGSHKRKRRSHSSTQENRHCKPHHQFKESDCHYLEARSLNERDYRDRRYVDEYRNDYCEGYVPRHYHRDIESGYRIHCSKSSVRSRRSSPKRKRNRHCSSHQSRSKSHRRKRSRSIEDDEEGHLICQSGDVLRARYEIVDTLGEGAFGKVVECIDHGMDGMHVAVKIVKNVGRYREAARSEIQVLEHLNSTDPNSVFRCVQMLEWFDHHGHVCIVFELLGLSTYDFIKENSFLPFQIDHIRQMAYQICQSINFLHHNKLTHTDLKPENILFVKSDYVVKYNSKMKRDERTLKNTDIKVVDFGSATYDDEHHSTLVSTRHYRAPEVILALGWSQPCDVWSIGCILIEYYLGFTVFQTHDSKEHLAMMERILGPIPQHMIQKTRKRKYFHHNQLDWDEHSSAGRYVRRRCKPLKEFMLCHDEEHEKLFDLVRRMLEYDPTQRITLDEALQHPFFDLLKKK
Sequence of Cytochrome P450 1A2 (Homo sapiens) (P05177 whole entry, looked up): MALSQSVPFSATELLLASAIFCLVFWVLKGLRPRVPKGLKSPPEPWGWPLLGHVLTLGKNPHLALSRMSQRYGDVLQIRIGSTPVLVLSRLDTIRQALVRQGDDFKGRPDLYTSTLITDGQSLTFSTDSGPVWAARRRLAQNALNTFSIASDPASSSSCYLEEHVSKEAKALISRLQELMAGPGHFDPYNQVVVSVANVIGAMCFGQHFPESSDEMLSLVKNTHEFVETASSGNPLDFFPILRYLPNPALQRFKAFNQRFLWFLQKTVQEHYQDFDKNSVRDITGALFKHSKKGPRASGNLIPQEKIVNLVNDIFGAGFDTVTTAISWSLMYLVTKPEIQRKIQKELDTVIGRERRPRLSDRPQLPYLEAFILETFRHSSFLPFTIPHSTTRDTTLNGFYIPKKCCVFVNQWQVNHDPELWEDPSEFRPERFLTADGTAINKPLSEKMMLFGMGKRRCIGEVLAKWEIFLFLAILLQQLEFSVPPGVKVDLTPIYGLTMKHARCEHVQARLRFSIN
Sequence of Ubiquitin carboxyl-terminal hydrolase 1 (Homo sapiens) (O94782 whole entry, looked up): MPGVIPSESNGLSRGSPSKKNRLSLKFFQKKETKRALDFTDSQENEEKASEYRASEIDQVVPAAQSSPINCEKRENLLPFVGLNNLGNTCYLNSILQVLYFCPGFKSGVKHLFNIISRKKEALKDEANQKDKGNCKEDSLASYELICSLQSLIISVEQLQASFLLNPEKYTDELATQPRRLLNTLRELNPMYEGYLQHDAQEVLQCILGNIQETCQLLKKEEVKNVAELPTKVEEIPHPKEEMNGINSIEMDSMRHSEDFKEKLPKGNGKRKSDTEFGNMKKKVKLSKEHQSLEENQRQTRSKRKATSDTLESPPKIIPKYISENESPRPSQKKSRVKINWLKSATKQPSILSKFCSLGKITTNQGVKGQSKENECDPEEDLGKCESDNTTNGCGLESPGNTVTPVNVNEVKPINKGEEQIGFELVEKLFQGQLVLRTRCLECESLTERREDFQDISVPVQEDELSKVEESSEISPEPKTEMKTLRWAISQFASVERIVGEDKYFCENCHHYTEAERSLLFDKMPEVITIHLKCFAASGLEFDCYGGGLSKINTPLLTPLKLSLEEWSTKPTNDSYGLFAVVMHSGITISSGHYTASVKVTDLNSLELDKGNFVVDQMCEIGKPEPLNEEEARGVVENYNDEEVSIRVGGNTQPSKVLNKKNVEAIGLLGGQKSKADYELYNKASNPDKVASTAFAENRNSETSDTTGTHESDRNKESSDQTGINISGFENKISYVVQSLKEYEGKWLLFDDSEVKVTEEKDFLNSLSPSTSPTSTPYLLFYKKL
Sequence of Cytochrome P450 3A4 (Homo sapiens) (P08684 whole entry, looked up): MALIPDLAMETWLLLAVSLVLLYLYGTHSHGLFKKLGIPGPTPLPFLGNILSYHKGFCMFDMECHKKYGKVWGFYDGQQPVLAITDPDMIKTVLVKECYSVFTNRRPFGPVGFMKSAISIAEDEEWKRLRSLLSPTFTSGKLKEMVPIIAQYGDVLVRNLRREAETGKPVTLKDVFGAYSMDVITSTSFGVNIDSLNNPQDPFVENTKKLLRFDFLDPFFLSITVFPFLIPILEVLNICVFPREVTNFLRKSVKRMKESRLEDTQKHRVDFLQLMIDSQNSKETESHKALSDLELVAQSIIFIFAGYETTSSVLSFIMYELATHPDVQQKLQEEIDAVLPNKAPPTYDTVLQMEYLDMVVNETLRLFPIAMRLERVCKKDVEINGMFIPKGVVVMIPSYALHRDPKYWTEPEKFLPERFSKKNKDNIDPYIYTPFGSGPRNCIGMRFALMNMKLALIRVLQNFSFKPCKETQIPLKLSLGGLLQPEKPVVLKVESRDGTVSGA
Sequence of 3',5'-cyclic-AMP phosphodiesterase 4B (Homo sapiens) (Q07343 whole entry, looked up): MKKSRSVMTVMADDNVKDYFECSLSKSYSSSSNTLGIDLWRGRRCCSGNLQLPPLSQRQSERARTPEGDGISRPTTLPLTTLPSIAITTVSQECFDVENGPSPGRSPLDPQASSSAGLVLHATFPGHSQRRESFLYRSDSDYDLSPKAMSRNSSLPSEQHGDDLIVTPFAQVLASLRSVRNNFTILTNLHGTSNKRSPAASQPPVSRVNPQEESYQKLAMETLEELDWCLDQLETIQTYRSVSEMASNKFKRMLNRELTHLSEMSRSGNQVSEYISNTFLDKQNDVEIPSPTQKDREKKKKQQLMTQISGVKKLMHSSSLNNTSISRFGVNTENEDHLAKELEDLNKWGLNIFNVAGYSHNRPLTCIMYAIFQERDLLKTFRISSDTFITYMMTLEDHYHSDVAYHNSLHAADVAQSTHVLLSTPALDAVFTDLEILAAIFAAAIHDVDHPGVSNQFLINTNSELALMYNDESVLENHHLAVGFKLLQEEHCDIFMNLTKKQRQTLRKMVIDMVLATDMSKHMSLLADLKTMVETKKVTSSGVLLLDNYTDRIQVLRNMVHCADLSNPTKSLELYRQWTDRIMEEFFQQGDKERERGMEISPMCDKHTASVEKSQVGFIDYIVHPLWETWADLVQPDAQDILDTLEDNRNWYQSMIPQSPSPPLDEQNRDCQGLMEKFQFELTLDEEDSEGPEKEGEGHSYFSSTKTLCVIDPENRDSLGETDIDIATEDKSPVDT
Sequence of Lysosomal acid glucosylceramidase (Homo sapiens) (P04062 whole entry, looked up): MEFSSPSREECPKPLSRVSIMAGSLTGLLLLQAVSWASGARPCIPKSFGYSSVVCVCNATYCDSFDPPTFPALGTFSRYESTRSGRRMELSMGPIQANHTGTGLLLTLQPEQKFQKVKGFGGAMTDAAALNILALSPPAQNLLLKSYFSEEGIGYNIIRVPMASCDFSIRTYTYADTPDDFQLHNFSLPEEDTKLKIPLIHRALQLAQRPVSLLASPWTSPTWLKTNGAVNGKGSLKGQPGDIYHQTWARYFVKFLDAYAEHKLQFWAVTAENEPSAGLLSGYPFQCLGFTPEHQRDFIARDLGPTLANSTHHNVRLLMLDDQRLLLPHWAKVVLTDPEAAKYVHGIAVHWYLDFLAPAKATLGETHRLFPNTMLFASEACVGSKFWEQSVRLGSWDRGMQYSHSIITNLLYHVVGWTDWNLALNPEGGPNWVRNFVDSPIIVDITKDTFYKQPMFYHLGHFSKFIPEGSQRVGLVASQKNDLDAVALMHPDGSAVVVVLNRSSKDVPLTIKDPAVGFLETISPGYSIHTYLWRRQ
Sequence of Glucocorticoid receptor (Homo sapiens) (P04150 whole entry, looked up, the tested form may be a part): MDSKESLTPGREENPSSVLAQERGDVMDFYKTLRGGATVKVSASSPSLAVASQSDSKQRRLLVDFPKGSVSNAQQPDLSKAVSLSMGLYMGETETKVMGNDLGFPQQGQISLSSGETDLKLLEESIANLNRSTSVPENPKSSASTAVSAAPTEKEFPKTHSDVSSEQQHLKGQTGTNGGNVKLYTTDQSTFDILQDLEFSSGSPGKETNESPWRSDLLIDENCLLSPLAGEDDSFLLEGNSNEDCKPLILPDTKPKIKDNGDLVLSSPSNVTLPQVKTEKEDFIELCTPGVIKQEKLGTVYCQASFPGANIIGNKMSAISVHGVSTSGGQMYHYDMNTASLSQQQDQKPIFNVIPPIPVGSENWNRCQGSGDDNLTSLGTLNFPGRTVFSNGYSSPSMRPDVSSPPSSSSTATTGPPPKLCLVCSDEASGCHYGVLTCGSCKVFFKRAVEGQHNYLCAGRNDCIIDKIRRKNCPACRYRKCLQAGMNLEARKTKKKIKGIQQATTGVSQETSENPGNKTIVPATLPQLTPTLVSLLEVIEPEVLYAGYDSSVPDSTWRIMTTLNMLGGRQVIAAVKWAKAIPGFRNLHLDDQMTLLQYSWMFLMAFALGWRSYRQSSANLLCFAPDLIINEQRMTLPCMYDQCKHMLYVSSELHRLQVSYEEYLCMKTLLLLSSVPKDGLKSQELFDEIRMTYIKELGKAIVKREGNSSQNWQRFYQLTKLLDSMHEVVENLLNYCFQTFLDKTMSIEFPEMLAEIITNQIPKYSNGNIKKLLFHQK
Sequence of Cytochrome P450 2C19 (Homo sapiens) (P33261 whole entry, looked up): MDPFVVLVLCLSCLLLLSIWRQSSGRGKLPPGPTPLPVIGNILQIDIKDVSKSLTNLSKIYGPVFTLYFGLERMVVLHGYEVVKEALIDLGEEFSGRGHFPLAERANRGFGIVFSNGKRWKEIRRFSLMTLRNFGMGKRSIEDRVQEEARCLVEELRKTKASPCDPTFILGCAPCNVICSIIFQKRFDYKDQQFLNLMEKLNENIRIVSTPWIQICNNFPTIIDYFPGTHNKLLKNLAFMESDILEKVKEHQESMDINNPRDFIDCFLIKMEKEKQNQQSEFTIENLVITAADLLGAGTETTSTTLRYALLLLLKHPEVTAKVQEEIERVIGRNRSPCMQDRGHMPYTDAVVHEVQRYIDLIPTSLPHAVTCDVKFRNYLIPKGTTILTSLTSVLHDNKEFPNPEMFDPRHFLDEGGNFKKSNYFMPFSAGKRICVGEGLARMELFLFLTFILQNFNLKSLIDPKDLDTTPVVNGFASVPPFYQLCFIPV

COc1ncc2nc(-c3ccc(F)cc3)c(=O)n(C3CC3)c2n1
inactive: Potency [1] > 11.4 µM | activity change, negative = inhibition [2] -9.24% | activity change, negative = inhibition [3] -21.4% | activity, negative = inhibition [4] -4.24% | Potency [5] > 9.22 µM | Potency [6] > 46 µM | outcome [7] | Potency [8] | activity change, negative = inhibition [9] 4.43% | Potency [10] | Potency [11] | Potency [12] | Potency [13]
16.8%: max response [9, 19]
19.3%: max response [9, 20]

COc1cccc(-c2cc(N(C)Cc3ccco3)ncn2)c1
inactive: Potency [1] > 11.4 µM | activity change, negative = inhibition [2] 22.2% | activity change, negative = inhibition [3] -17.2% | activity, negative = inhibition [4] -2% | Potency [5] > 46 µM | Potency [6] > 46 µM | outcome [7] | Potency [8] | Potency [15] | activity change, negative = inhibition [9] 8.28% | Potency [13]
active: Potency [14] 0.794 µM | Potency [16] 12.6 µM
20.9%: max response [9, 19]
28.5%: max response [9, 20]

Cn1cc(-c2nc3cnc(Oc4ccccc4)nc3n(C3CC3)c2=O)c2ccccc21
active: Potency [14] 5.01 µM
0.0554%: max response [9, 20]
inactive: Potency [1] > 11.4 µM | activity change, negative = inhibition [2] 13.1% | activity change, negative = inhibition [3] 9.34% | Potency [5] > 9.22 µM | Potency [6] > 46 µM | outcome [7] | Potency [8] | Potency [15] | activity change, negative = inhibition [9] 1.27% | Potency [10] | Potency [11] | Potency [12] | Potency [13]
1.6%: max response [9, 19]

COc1cccc(Nc2ncc3nc(-c4ccc(F)cc4)c(=O)n(C)c3n2)c1
active: Potency [14] 3.16 µM
inactive: activity change, negative = inhibition [2] -6.29% | activity change, negative = inhibition [3] -16.4% | activity, negative = inhibition [4] -6.63% | Potency [5] > 9.22 µM | Potency [6] > 46 µM | outcome [7] | Potency [8] | activity change, negative = inhibition [9] 5.16% | Potency [10] | Potency [11] | Potency [12] | Potency [13]
19%: max response [9, 19]
25.1%: max response [9, 20]

COc1cccc(Nc2ncc3nc(CCc4ccccc4)c(=O)n(C)c3n2)c1
27.3%: max response [9, 19]
12.3%: max response [9, 20]
inactive: Potency [1] > 11.4 µM | activity change, negative = inhibition [3] 21.6% | activity, negative = inhibition [4] -7.18% | Potency [5] > 9.22 µM | Potency [6] > 46 µM | outcome [7] | activity change, negative = inhibition [9] -10% | Potency [10] | Potency [11] | Potency [12] | Potency [13]

FC(F)(F)c1ccccc1-c1nc(NCc2cccs2)c2ccccc2n1
10.9%: max response [9, 20]
10.4%: max response [9, 19]
inactive: Potency [1] > 11.4 µM | activity change, negative = inhibition [3] -18.2% | activity, negative = inhibition [4] -11.7% | Potency [5] > 46 µM | outcome [7] | Potency [15] | activity change, negative = inhibition [9] 2.3% | Potency [10] | Potency [11] | Potency [13]
active: Potency [17] 3.98 µM | Potency [18] 7.94 µM | Potency [12] 7.94 µM

— PubChem BioAssay (NCATS)
